Measurements: PubChem BioAssay (NCI)
Compounds without any hit were thinned out: in the full panel of roughly 83,000, 20% have a hit.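 Values shown are percent growth following 48 h exposure of cells in 96-well plates to a single concentration of compound; below 10 was considered active.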 Activity calls are given as the source filed them.

Assays:
Assay in all cases: NCI-60 one-dose screen, 48 h (100 = growth as untreated, 0 = no growth, -100 = all killed)
Conditions in all cases: 10 µM
[1] = test system: NCI-H226 lung
[2] = test system: NCI-H322M lung
[3] = test system: HOP-62 NSCLC
[4] = test system: NCI-H460 lung
[5] = test system: NCI-H522 lung
[6] = test system: A549/ATCC NSCLC
[7] = test system: 786-0 renal
[8] = test system: COLO 205 colon
[9] = test system: HOP-92 NSCLC

Measured: growth

CC(=O)c1ccc2c(ccc3ccccc32)c1
inactive: [1] 94% | [2] 105% | [3] 115% | [4] 101% | [5] 93.1% | [6] 95.3% | [7] 91% | [8] 111%

NCCCN
inactive: [2] 108% | [3] 99.4% | [4] 108% | [9] 103% | [5] 105% | [6] 105% | [7] 104% | [8] 122%

CC(C)(C)c1cc(O)c(C(C)(C)C)cc1O
inactive: [1] 67.8% | [2] 100% | [3] 105% | [4] 96.3% | [5] 63.3% | [6] 87.4% | [7] 95.8% | [8] 108%

O/N=C/c1ccc(O)cc1O
inactive: [1] 108% | [2] 117% | [3] 101% | [4] 109% | [5] 86% | [6] 91.4% | [7] 108% | [8] 111%

CCc1nn(Cc2ccccc2)c2nc(C)c(CCc3ccccc3)c(Cl)c12
inactive: [1] 90.7% | [2] 79.5% | [3] 104% | [4] 90.8% | [7] 85% | [8] 110%
active: [9] 9.07%

O=C1OC(=O)C2C1C1(Cl)C(Cl)=C(Cl)C2(Cl)C2C(=O)OC(=O)C21 (stereo not given)
inactive: [1] 97.5% | [2] 107% | [3] 104% | [4] 107% | [7] 102% | [8] 93.9%

Nc1ccc(N=Nc2ccc(O)cc2)c(N)n1
inactive: [1] 75.8% | [2] 97.4% | [3] 99.7% | [4] 84.1% | [5] 47% | [6] 69.2% | [7] 65.3% | [8] 109%

COc1ccc(Oc2c(I)cc(CC(NC(C)=O)C(=O)O)cc2I)cc1 (stereo not given)
inactive: [1] 73% | [2] 102% | [3] 80.9% | [4] 104% | [5] 103% | [6] 87.3% | [7] 71.7% | [8] 108%

O=C(O)COCC(=O)O
inactive: [2] 97.6% | [3] 103% | [4] 107% | [9] 72.4% | [5] 94.3% | [6] 91.6% | [7] 110% | [8] 108%

O=[N+]([O-])c1ccc(-c2ncc(-c3ccc(Br)cc3)o2)cc1
inactive: [1] 107% | [2] 110% | [3] 114% | [4] 73.4% | [6] 30.5% | [7] 97.3% | [8] 134%

CCOc1ccccc1/C=N/Nc1nc2ccccc2o1
inactive: [1] 103% | [2] 113% | [3] 97.2% | [4] 102% | [9] 87.9% | [5] 110% | [6] 98.6% | [7] 116% | [8] 121%

COc1cc(C2c3cc4c(cc3C3OC(=O)C2C3CO)OCO4)cc(OC)c1OC (stereo not given)
active: [4] 0.82% | [5] -30.5% | [8] -92.4%
inactive: [2] 36.9% | [3] 28.5% | [9] 45.7% | [6] 14.9% | [7] 14.4%

CCOc1ccc(Br)cc1/C=N\N=C\c1cc(Br)ccc1OCC
inactive: [1] 97.6% | [2] 111% | [3] 108% | [4] 103% | [5] 104% | [6] 104% | [7] 105% | [8] 119%

OCCN(CCO)C(=S)S
inactive: [1] 103% | [2] 103% | [3] 108% | [4] 112% | [9] 109% | [6] 94% | [7] 101% | [8] 114%

S=c1nn[nH]c2ccccc12
inactive: [2] 95.6% | [3] 98% | [4] 105% | [6] 96.4% | [7] 111% | [8] 93.4%
